The whole screen tested about 1,800 compounds, of which about 240 (13%) were called active. A selection follows. A number with no mark means an inactive call. Rule as the data show it: active = inhibition above about 40%; inactive = the rest.

Sequence of NEDD8-conjugating enzyme Ubc12 (Homo sapiens) + NEDD8-activating enzyme E1 regulatory subunit (Homo sapiens) (P61081 whole entry, looked up): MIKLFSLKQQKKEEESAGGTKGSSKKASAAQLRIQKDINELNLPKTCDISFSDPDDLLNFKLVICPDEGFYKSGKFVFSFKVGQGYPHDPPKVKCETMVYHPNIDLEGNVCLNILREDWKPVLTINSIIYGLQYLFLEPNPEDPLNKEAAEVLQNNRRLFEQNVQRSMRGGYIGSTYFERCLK
Sequence of NEDD8-conjugating enzyme Ubc12 (Homo sapiens) + NEDD8-activating enzyme E1 regulatory subunit (Homo sapiens) (Q13564 whole entry, looked up): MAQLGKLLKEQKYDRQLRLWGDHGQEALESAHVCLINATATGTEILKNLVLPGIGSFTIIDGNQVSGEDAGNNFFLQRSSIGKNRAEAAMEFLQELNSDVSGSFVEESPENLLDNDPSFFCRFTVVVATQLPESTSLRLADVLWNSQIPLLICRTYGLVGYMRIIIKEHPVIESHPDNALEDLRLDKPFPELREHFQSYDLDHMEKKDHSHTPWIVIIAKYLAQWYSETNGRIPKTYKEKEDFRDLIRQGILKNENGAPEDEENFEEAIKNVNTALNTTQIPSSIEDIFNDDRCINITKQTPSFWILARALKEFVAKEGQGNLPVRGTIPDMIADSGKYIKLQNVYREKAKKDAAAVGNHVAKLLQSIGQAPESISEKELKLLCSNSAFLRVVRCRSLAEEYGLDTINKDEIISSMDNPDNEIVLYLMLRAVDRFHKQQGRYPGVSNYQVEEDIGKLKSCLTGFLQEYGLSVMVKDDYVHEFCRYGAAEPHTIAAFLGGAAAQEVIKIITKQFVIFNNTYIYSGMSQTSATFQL

This test addresses NEDD8-conjugating enzyme Ubc12 (Homo sapiens) + NEDD8-activating enzyme E1 regulatory subunit (Homo sapiens) (UniProt P61081+Q13564). The experiment in a line: blockade of NEDD8 conjugation to cullin – biochemical, TR-FRET, single concentration, confirmation (AID 652217).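 Also: neddylation substrate is the cullin 1 ring ligase complex with SKP2.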 The conditions noted are these: TR-FRET cullin neddylation biochemical assay; at 25 µM; hits give high values. In general terms: TR-FRET usually uses a lanthanide donor and a delayed reading to cut background.
A word on the inhibition: it is the relative decrease from the control value, in per cent. Take `O=C(O)c1ccc2c(=O)n3c(nc2c1)/C(=C/c1ccc(OC(F)F)cc1OC(F)F)CC3`: the inhibition was 43.2% (active).

Regarding `CN(C)c1ccc(/C=N/Nc2cc(N3CCOCC3)nc(N3CCOCC3)n2)cc1`, the inhibition was 14.8%. The figure for `COc1ccc2oc(C(=O)NCC(Cc3ccccc3)N(C)C)c(C)c2c1` (stereo not given) is 39.6%. Consider `O=C1c2cccc3cccc(c23)N1CN1CCN(c2ccccn2)CC1`, for which the inhibition is 28.8%. The figure for `CC(=O)NNC(=O)c1csc(Cc2c(Cl)sc3ccc(Cl)cc23)n1` is -2.26%; for `CS(=O)(=O)c1ccc2nc(NC(=O)c3ccc(Cl)nc3)sc2c1` it is 66% (active); for `Cc1noc(C)c1C(=O)OCC(=O)/C=C1\N(C)c2ccccc2C1(C)C` it is 22.3%. The figure for `CCOc1ccc2[nH]c(=O)c(CN(Cc3nnnn3Cc3ccccc3)CC3CCCO3)cc2c1` (stereo not given) is 15.2%; for `O=c1cc(CN2CCCCCCC2)c2c(ccc3ccccc32)o1` it is 14.7%; for `COc1cccc(C2CC(c3cccs3)=NN2C(=O)CSC2=NCCS2)c1OC` (stereo not given) it is -80.4%.

With `CCOc1ccc2[nH]c(C(=O)N/N=C/c3cccc(OC)c3OC)cc2c1`, the inhibition was 44.6% (active). As to `C[C@H](O)[C@@H]1C(=O)N2CCc3c([nH]c4ccccc34)[C@@H]2C[C@@H]1N(C)C(=O)Nc1ccc(F)cc1`, the inhibition was 14.4%. The figure for `CCOCCCNC(=O)C(NC(=O)c1ccccc1O)c1ccccc1` (stereo not given) is 39.4%; for `NNC(=O)c1oc2nc(-c3ccccc3)cc(-c3ccco3)c2c1N` it is 14.3%.

As for `O=C1NC(c2ccncc2)Nc2sc3c(c21)CCCC3` (stereo not given), the inhibition is 39.4%. The figure for `CC(=O)Nc1nc(C)c(-c2csc(Nc3ccc(S(N)(=O)=O)cc3)n2)s1` is 79.2% (active); for `CC(=O)c1ccc(Nc2nc(C(N)c3ccccc3)cs2)cc1` (stereo not given) it is 32.9%; for `CCN(CC)c1ccc(/C=N/NC(=O)CNC(=O)c2cccs2)cc1` it is 54.1% (active). As to `Cc1noc(C)c1COc1ccc2ccc(=O)oc2c1`, the inhibition was 33.5%.

Take `O=C(/C=C/c1cn(-c2ccccc2)nc1-c1ccc2c(c1)OCCO2)NCCCN1CCOCC1`: the inhibition is 33.2%. In the case of `Cc1nc2sc(C(=O)c3ccccc3)c(N)c2c2c1CCCC2`, the inhibition was 30.6%. As for `COCCCNc1nc2ccccc2nc1NS(=O)(=O)c1ccc(F)cc1`, the inhibition is 29%. Regarding `Cc1ccc2occ(/C=N/NC(=O)c3ccccc3C)c(=O)c2c1`, the inhibition is 24%.

With `COc1ccc(C2c3[nH]c4ccccc4c3CCN2CCCn2cccn2)cc1C` (stereo not given), the inhibition was 29.8%.

Consider `COc1cc2ccccc2cc1C(=O)Nc1ccncc1`, for which the inhibition was 39.2%. In the case of `CCOc1cc(/C=N/Nc2cc(C)nc3ccc(C)cc23)ccc1O` it was 40.1% (active). The figure for `CCN(/N=C/c1ccc(N(C)C)cc1)c1nc2ccccc2[nH]1` is 42.9% (active); for `COc1cc2cc(C(=O)N/N=C/c3cccc(OC)c3OC)[nH]c2cc1OC` it is 41.9% (active).

In the case of `CC(C(=O)NC1CCCCC1)N1C(=O)c2cccc3cccc1c23` (stereo not given), the inhibition was 39.8%.

Turning to `CCOc1ccc2[nH]c(=O)c(CN(Cc3nnnn3CCc3ccccc3)CC3CCCO3)cc2c1` (stereo not given), the inhibition was 12.7%. As for `O=c1c2c(nc3cc(-c4cccc(Cl)c4)[nH]n13)CCCC2`, the inhibition is -10.4%. The figure for `COC(=O)C1=CN(Cc2ccc(OC)cc2)C=C(C(=O)OC)C1c1ccc(O)c(OC)c1` is 33%.

Regarding `O=C(N/N=C/c1ccccc1O)C1CCCC1`, the inhibition is 38.7%.

Take `CCN(CC)c1ccc(/C=N/Nc2nc(C)cc(=O)[nH]2)cc1`: the inhibition is 28.2%.

In the case of `COc1ccc(Br)cc1/C=N/Nc1ccc(Cl)c(C(=O)O)c1`, the inhibition was 37.5%.

Take `CCOc1ccc2nc(NCCNC(=O)C(C)(C)C)c(C)cc2c1`: the inhibition was 34.1%. In the case of `C=CCNC(=O)c1ccc2c3n(nc2c1)-c1ccc(C)cc1CO3`, the inhibition is 47.4% (active). The figure for `COc1cccc(/C=C/C(=O)OCC(=O)N2CCCc3ccccc32)c1` is 38.8%. The figure for `c1ccc(-c2[nH]ncc2-c2nc3ccccc3[nH]2)cc1` is 34.5%; for `N#Cc1ccc(/C=C2\CCn3c2nc2cc(C(=O)O)ccc2c3=O)cc1` it is 54.8% (active); for `CC(=O)Nc1cc(-c2ccc(N3CCN(C)CC3)cc2)cn2c(-c3ccc(F)cc3)cnc12` it is 45.5% (active). In the case of `CCN1CCCC1CNc1ncnc2c1[nH]c1ccc(F)cc12` (stereo not given) it was 31%; in that of `Cc1ccc(-n2ncc3c(Nc4cccc(C(=O)O)c4)ncnc32)cc1`, 35.6%; in that of `O=C(Cn1cc(/C=N/NC(=O)c2cccc(C(F)(F)F)c2)c2ccccc21)Nc1ccc(F)cc1`, 20.1%. As for `Cc1ccc(C)c(NC(=O)NNC(=O)c2ccc3ccccc3c2O)c1`, the inhibition was 30.6%.

Take `O=C(c1ccc(Cl)cc1)N1N=C(c2ccccn2)CC1(O)C(F)(F)F` (stereo not given): the inhibition was 1.98%. On to `COc1ccc2[nH]c(C(=O)N/N=C/c3cc(OC)c(OC)c(OC)c3)cc2c1`, for which the inhibition was 49.6% (active). On to `COc1ccc(N(CC(=O)N/N=C/c2cccc3c2OCCO3)S(=O)(=O)c2ccc(NC(C)=O)cc2)cc1`, for which the inhibition is 42.7% (active). Take `COC(=O)C1=CN(C)C=C(C(=O)OC)C1c1ccc(Cl)cc1Cl`: the inhibition was 20%. In the case of `COc1cccc(Cn2cc(/C=N/NC(=O)c3cc(O)cc(O)c3)c3ccccc32)c1` it was 41.7% (active); in that of `CCOc1cc(C(=O)Nc2c(C)ccc3nsnc23)cc(OCC)c1OCC`, 27.9%. As to `CC(=O)Oc1c(C(=O)c2nnc(C)o2)c(=O)n(Cc2ccccc2)c2ccccc12`, the inhibition was 38.8%. The figure for `O=C(COc1ccccc1Cl)N1N=C(c2cccs2)CC1c1ccco1` (stereo not given) is 37.1%.

Turning to `O=C(NNC(=S)NC1CC2CCC1C2)c1ccc(Cl)cc1` (stereo not given), the inhibition was 7.17%.

As to `CN(C)c1ccnc2sc(C(=O)c3ccccc3)c(N)c12`, the inhibition was 33.9%.

Turning to `C=CCn1c(COc2cccc3cccnc23)nnc1SCC(=O)OC`, the inhibition was 36.7%. Turning to `Nc1nnnn1CC(=O)N/N=C/c1ccc(-c2cccc(Cl)c2)o1`, the inhibition was 22.7%.

With `COc1cccc(C2c3[nH]c4ccccc4c3CCN2Cc2cccc(C)n2)c1` (stereo not given), the inhibition is 26.3%. Take `Cc1ccc2cc(C#N)c(NCCNC(=S)NCCCN3CCOCC3)nc2c1`: the inhibition is 33.7%. With `CCOC(=O)c1cnc2nc(SCc3ccccc3Cl)[nH]n2c1=O`, the inhibition is 20%.

The record behind these values is PubChem BioAssay AID652217 (Sanford-Burnham Center for Chemical Genomics, 2013).
